Reference: ChEMBL document CHEMBL4513146, “CO-ADD screening of Karazin Kharkiv National University (Ukraine) compounds”
Entries with a potency or affinity are not part of this list.

Tests used:
Klebsiella pneumoniae = conditions: Concentration 32 ug.mL-1;; ASSAY_TEST Inhibition of Bacterial Growth; detection method Absorption (OD600); MEDIA CAMHB; plate type 384well; NBS; CORNING #3640; time 18 hr
Candida albicans = conditions: Concentration 32 ug.mL-1; ASSAY_TEST Inhibition of Fungal Growth; detection method Absorption (OD530)
Cryptococcus neoformans = conditions: Concentration 32 ug.mL-1; ASSAY_TEST Inhibition of Fungal Growth; detection method Resazurin; Absorption (OD600-OD570); plate type 384well; NBS; CORNING #3640

SMILES	Inhibition (Klebsiella pneumoniae) [%]	Inhibition (Candida albicans) [%]	Inhibition (Cryptococcus neoformans) [%]
COc1ccccc1-n1ccn2c(SCC(=O)Nc3ccc4c(c3)OCO4)nnc2c1=O	8.58	4.47	-4.47
O=C(NCc1ccccc1)c1ccc2nn(CC(=O)N3CCN(c4ccccc4F)CC3)c(=O)n2c1	7.35	4.65	-15.87
Cc1ccc(Sc2nccn3c(=O)n(CC(=O)Nc4ccc(C)cc4Br)nc23)c(C)c1	10.73	2.86	-20.37
COc1ccc(NC(=O)c2ccc3nn(CC(=O)Nc4ccc5c(c4)OCCO5)c(=O)n3c2)cc1	2.24	1.62	-23.54
COc1ccc(-c2cc3c4nnc(SCC(=O)Nc5ccccc5C(F)(F)F)n4ccn3n2)cc1	8.66	3.79	-13.07
CC(C)c1ccc(N(Cc2ccc(Cl)cc2)S(=O)(=O)c2cccn3cnnc23)cc1	9.01	2.08	-6.18
O=C(Cn1nc2ccc(SCc3ccc(Cl)cc3)nn2c1=O)Nc1ccc(F)c(F)c1	3.9	20.34	-13.26
CCc1ccc(NC(=O)Cn2c(=O)c3nnc(C(C)C)n3c3ccccc32)cc1	8.25	26.99	-22.84
COc1ccc(C(=O)CSc2nnc3c(=O)n(-c4ccc(F)cc4)ccn23)cc1	10.95	4.42	-10
CCOC(=O)c1ccc(NC(=O)Cn2nc3c(Oc4ccccc4)nccn3c2=O)cc1	1.59	-0.16	-7.75
